According to PubChem BioAssay (EPA / NIEHS):
Where “and” joins values, the source holds several entries; their conditions need not be identical. Identical values can stand only once. More than one record can exist for a structure, and the calls need not agree. Calls of active or inactive are those of the source. The calls were made as follows: active = hit-call score of the fitted dose curve at least 0.9, where 1 is the maximum; inactive = score below 0.9.

Target: Cellular tumor antigen p53 (Homo sapiens) (UniProt P04637)
Experiment: ATG_p53_CIS: Attagene CIS-FACTORIAL HepG2 Assay for human p53 Transcription Factor (AID 2282994)
Conditions: HepG2 p53 cis-element reporter, Attagene mRNA; actives raise or lower the signal
Experimental: ATG_CIS is a cell-based, multiplexed-readout assay that uses HepG2, a human liver cell line, with measurements taken at 24 hours after chemical dosing in a 24-well plate.ATG_p53_CIS is one of 52 assay component(s) measured or calculated from the ATG_CIS assay. It is designed to make measurements of mRNA induction, a form of inducible reporter, as detected with fluorescence intensity signals by Reverse transcription polymerase chain reaction (RT-PCR) and Capillary electrophoresis technology.Data from the assay component ATG_p53_CIS was analyzed into 1 assay endpoint. This assay endpoint, ATG_p53_CIS, was analyzed with bidirectional fitting relative to DMSO as the negative control and baseline of activity. Using a type of inducible reporter, measures of mRNA for gain or loss-of-signal activity can be used to understand the reporter gene at the transcription factor-level as they relate to the gene TP53. Furthermore, this assay endpoint can be referred to as a primary readout, because this assay has produced multiple assay endpoints where this one serves a reporter gene function. To generalize the intended target to other relatable targets, this assay endpoint is annotated to the dna binding intended target family, where the subfamily is tumor suppressor.
Human liver HepG2 cells are transiently transfected with multiple reporter transcription units (MRTUs) in 6-well plates using FuGene 6 reagent (Roche; 3 ml FuGene/1 mg DNA). The MRTU constructs are regulated by a cis-regulating element (promoter). […] A major difference between the CIS and TRANS system is that in CIS activities of endogenous TFs are measured, whereas the TRANS assay evaluates changes in activities of exogenous, chimeric NR-Gal4 proteins. […] At the end of 24 hour incubation, total RNA was isolated using TriZol reagent (Invitrogen). The isolated RNA is then reverse-transcribed using oligo(dT) primer and Mo-MLV reverse transcriptase (Invitrogen) with DNAse I (Ambion) treatment for 30 min. The one-tenth of the produced cDNA was amplified by PCR using Taq DNA polymerase (Invitrogen) and two reporter sequence-specific primers. The PCR products were fluorescently labeled by primer extension with 6-arboxyfluorescein (6-FAM) 5'-labeled reporter sequence-specific primer (2 min at 95 C, 20 s at 68 C and 10 min at 72 C) and these products were digested with 5U of HpaI (New England Biolabs) for 2h at 37 C. The fragments were purified using Qiaquick PCR columns (Qiagen), analyzed on an ABI 3130xL genetic analyzer (Applied Biosystems) with peak positions identified by using a set of X-rhodamine (ROX)-labeled MapMarker1000 molecular weight standards (BioVentures). The raw capillary electrophoresis data was processed using Attagraph software (Attagene).

Chain of Cellular tumor antigen p53 (Homo sapiens) (P04637 whole entry, looked up): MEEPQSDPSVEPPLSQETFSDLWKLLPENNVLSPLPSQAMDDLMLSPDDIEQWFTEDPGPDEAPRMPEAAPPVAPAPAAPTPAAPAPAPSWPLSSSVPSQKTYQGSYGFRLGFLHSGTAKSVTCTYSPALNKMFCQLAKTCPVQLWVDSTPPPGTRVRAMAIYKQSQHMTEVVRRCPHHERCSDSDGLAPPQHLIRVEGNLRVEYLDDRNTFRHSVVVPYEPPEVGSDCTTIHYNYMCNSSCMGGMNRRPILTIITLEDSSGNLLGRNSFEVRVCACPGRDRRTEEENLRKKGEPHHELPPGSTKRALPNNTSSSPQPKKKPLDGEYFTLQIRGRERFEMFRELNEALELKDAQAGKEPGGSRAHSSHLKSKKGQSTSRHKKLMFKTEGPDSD

Question: For `C=COCC1CCC(COC=C)CC1` (stereo not given), which outcome is on record?
Answer: inactive

Question: For `CCC=C(C)C=O`, which outcome is on record?
Answer: inactive

Question: `S=c1[nH][nH]c(=S)s1` was tested. Which outcome did it give?
Answer: inactive

Question: For `CC(C)=CC(=O)O`, which outcome is on record?
Answer: inactive

Question: With `CCCO` as the compound, how does the outcome read?
Answer: inactive

Question: With `C[C@]12CC[C@@H]3c4ccc(O)cc4CC[C@H]3[C@@H]1CC[C@@H]2O` as the compound, how does the AC50 read?
Answer: 19.8 µM (active) and 21.3 µM (active) and 12.8 µM (active)

Question: And the outcome?
Answer: inactive

Question: For `c1coc(CNc2ncnc3nc[nH]c23)c1`, which outcome is on record?
Answer: inactive

Question: With `O=C(O)C1=NN(c2ccc(S(=O)(=O)O)cc2)C(=O)C1` as the compound, how does the outcome read?
Answer: inactive

Question: `CCCCCC(=O)O[C@]1(C(C)=O)CC[C@H]2[C@@H]3CCC4=CC(=O)CC[C@]4(C)[C@H]3CC[C@@]21C` was tested. Which outcome did it give?
Answer: inactive

Question: How did the outcome turn out when `CCCCCCOC(C)=O` was run?
Answer: inactive

Question: Which outcome does the source give for `C=CCCCCCCCCC(=O)OCC` here?
Answer: inactive

Question: For `NCCN1CCNCC1`, which outcome is on record?
Answer: inactive

Question: How did the outcome turn out when `NC(N)=S` was run?
Answer: inactive

Question: With `C=C1CC/C=C(\C)CC[C@@H]2[C@@H]1CC2(C)C` as the compound, how does the outcome read?
Answer: inactive

Question: `CC(=O)Oc1c(C)c(C)c2c(c1C)CC[C@@](C)(CCC[C@H](C)CCC[C@H](C)CCCC(C)C)O2` was tested. Which outcome did it give?
Answer: inactive

Question: With `O=C(c1ccc(OCCN2CCCCC2)cc1)c1c(-c2ccc(O)cc2)sc2cc(O)ccc12` as the compound, how does the AC50 read?
Answer: 9.07 µM (active) and 14.9 µM (active) and 15.1 µM (active)

Question: What about the outcome of the same compound?
Answer: inactive

Question: How did the outcome turn out when `[Cu+]` was run?
Answer: inactive

Question: `C=CC(C)(CCC=C(C)C)OC(=O)CC` (stereo not given) was tested. Which outcome did it give?
Answer: inactive

Question: How did the outcome turn out when `CC1=CC(C)C(C=O)C(C)C1` (stereo not given) (tested in a mixture with another compound) was run?
Answer: inactive

Question: For `[O-]/[N+](=N\O)c1ccccc1`, which outcome is on record?
Answer: inactive

Question: With `ClCCOCCOCCCl` as the compound, how does the outcome read?
Answer: inactive

Question: How did the outcome turn out when `CC(=O)CCC=C(C)CCC=C(C)C` was run?
Answer: inactive

Question: Which outcome does the source give for `CC(C)OB(OC(C)C)OC(C)C` here?
Answer: inactive

Question: For `C=C(C)CCCC(C)CCO` (stereo not given), which outcome is on record?
Answer: inactive

Question: `O=C(C=Cc1ccccc1)OCCCc1ccccc1` was tested. Which outcome did it give?
Answer: inactive

Question: `CCCCC(CC)COCCO` (stereo not given) was tested. Which outcome did it give?
Answer: inactive

Question: `CC1=CCC(C(C)C)=CC1` was tested. Which outcome did it give?
Answer: inactive

Question: For `CC(C)CCOC(=O)CC(C)C`, which outcome is on record?
Answer: inactive

Question: How did the AC50 turn out when `CCCCC/C=C\C=C\C(=O)OCC` was run?
Answer: 156 µM (active)

Question: With `COc1ccccc1O` as the compound, how does the outcome read?
Answer: inactive

Question: With `CCOc1ccc(NC(C)=O)cc1` as the compound, how does the outcome read?
Answer: inactive

Question: For `CC=CC(=O)C1=C(C)C=CCC1(C)C`, which outcome is on record?
Answer: inactive

Question: How did the outcome turn out when `CCC(C)(CCCC(C)C)OC(C)=O` (stereo not given) was run?
Answer: inactive

Question: For `CCCCOC(=O)C(C)OC(=O)CCC` (stereo not given), which outcome is on record?
Answer: inactive

Question: Which outcome does the source give for `CCCCOCCOCCOCCO` here?
Answer: inactive

Question: For `CC1=CC[C@@H](C(C)(C)O)CC1`, which outcome is on record?
Answer: inactive

Question: How did the AC50 turn out when `C[C@H](CCC(=O)O)[C@H]1CC[C@H]2[C@@H]3CC[C@@H]4C[C@H](O)CC[C@]4(C)[C@H]3CC[C@]12C` was run?
Answer: 100 µM (active)

Question: For `CC1=CCC(C(C)(C)O)CC1` (stereo not given), which outcome is on record?
Answer: inactive
